Records with an inconclusive call do not appear. The source made the active and inactive calls. The call rests on the fitted dose curve; in most records, active means well fitted cell-killing curve with a large enough effect in the repeat runs; inconclusive means weak or mixed curves, or effect the other way; inactive means flat fitted curve, though single readings scatter.
experiment: qHTS assay to identify small molecule antagonists of the androgen receptor (AR) signaling pathway using the MDA cell line - cell viability counter screen (AID 743041; further: nearly all actives have a fitted effect of over 45% in size); conditions: MDA-kb2 viability, CellTiter-Fluor, 16 h, cells co-treated with R1881 androgen agonist; series mostly up to 70.3 µM; viability change, negative = cytotoxic: at the top concentration
Text: National Center for Advancing Translational Sciences [NCATS]
NIH Chemical Genomics Center [NCGC]
U.S. Environmental Protection Agency [EPA]
National Institutes of Environmental Health Sciences [NIEHS]
National Toxicology Program [NTP]
U.S. Food and Drug Administration [FDA]
Androgen receptor (AR), a nuclear hormone receptor, plays a critical role in AR-dependent prostate cancer and other androgen related diseases. Endocrine disrupting chemicals (EDCs) and their interactions with steroid hormone receptors like AR may cause disruption of normal endocrine function as well as interfere with metabolic homeostasis, reproduction, developmental and behavioral functions. To identify the compounds that inhibit AR signaling, MDA-kb2 AR-luc cell line (from ATCC, deposited by Wilson et al.) was used to screen the Tox21 10K compound library. MDA-kb2 AR-luc cell line is human breast carcinoma cell line that was stably transfected with a luciferase reporter gene under control of the MMTV promoter containing response elements for both androgen receptor (AR) and glucocorticoid receptor (GR). The cytotoxicity of the Tox21 compound library against the MDA-kb2 AR-luc cell line was tested in parallel by measuring the cell viability using CellTiter-Fluor assay (Promega, Madison, WI) in the same wells.
Tox21 Assay Protocol Summary:
MDA-kb2 AR-luc cells were dispensed at 3,000 cells/4 uL/well of culture medium into white wall/solid-bottom 1536-well plates using a Multidrop Combi (ThermoFisher Scientific, Waltham, MA) dispenser. After the assay plates were incubated at a 37C and 0% CO2 for 5 hr, 23 nL of compounds dissolved in DMSO, positive controls or DMSO only was transferred to the assay plate by a Pintool station (Kalypsys, San Diego, CA), followed by addition of 1 uL of agonist (R1881) in culture medium using a Bioraptr Flying Reagent Dispenser (FRD) workstation (Beckman Coulter, Indianapolis, IN, USA). The plates were incubated at a 37C and 0% CO2 for 16 h. After 15.5 h incubation, 1uL of CellTiter-Fluor reagent (Promega) was added using a Bioraptr FRD to each plate for measuring cytotoxicity. The fluorescence intensity was quantified on a ViewLux plate reader (PerkinElmer, Shelton, CT) following 30 min incubation at 37C and 0% CO2.
On the % scale 0 is the no-effect control and ±100 the full control effect; potency means the concentration at half of the fitted maximal effect.

| Compound | viability change, negative = cytotoxic | Potency |
| --- | --- | --- |
| c1ccc(CNCc2ccccc2)cc1 | 10.1% (inactive) | – |
| CCOc1cc(OCC)c(C(=O)CCC(=O)O)cc1OCC | -0.594% (inactive) | – |
| CC(O)C1CCCCC1 (stereo not given) | 1.1% (inactive) | – |
| CC(C)(C)c1ccc(OCC2CO2)cc1 (stereo not given) | -0.866% [at 95 µM] (inactive) | – |
| CC(=O)N(O)CCCCCNC(=O)CCC(=O)N(O)CCCCCNC(=O)CCC(=O)N(O)CCCCCN | 8.48% [at 32.5 µM] (inactive) | – |
| Cn1c(N)nc2nc[nH]c2c1=O | -1.15% (inactive) | – |
| Cc1ccc(C(=O)C(C)CN2CCCCC2)cc1 (stereo not given) | – | inactive |
| C=C(C)C(=O)OC(C)C | -2.13% (inactive) | – |
| CCCCCCCCCCCCCCCC(=O)OC/C=C(C)/C=C/C=C(C)/C=C/C1=C(C)CCCC1(C)C | – | inactive |
| N[C@H]1C(O)O[C@H](CO)[C@H](O)[C@@H]1O (stereo not given in full) | -1.85% (inactive) | – |
| O=C(O)C(c1ccc(Cl)cc1)c1ccc(Cl)cc1 | 7.07% (inactive) | – |
| NCCCN(CCO)CCO | 18.6% (inactive) | – |
| CC(C)CCCCCCOC(=O)c1ccc(C(=O)OCCCCCCC(C)C)c(C(=O)OCCCCCCC(C)C)c1 | -2.82% (inactive) | – |
| Cc1cccc(Oc2ccccc2)c1 | 1.57% (inactive) | – |
| O=C=NC1CCC(CC2CCC(N=C=O)CC2)CC1 (stereo not given) | – | 6.86 µM (active) |
| CCCCCCOC(=O)CCC | -0.463% (inactive) | – |
| CC(=O)[C@@]1(O)CC[C@H]2[C@@H]3C[C@H](C)C4=CC(=O)CC[C@]4(C)[C@H]3CC[C@@]21C | -14% (inactive) | – |
| COC(Cc1ccccc1)OC | 6.72% (inactive) | – |
| C=CC(C)(CCC=C(C)C)OC(=O)c1ccccc1 (stereo not given) | 7.79% (inactive) | – |
| CCCC[C@H]1CN(CC2CCOCC2)C(=O)OC12CCN(C1(C)CCN(C(=O)c3c(C)ncnc3C)CC1)CC2 | 0.149% (inactive) | – |

| Compound | viability change, negative = cytotoxic | Potency |
| --- | --- | --- |
| CC(C)(C)c1cc(CCC(=O)OCC(COC(=O)CCc2cc(C(C)(C)C)c(O)c(C(C)(C)C)c2)(COC(=O)CCc2cc(C(C)(C)C)c(O)c(C(C)(C)C)c2)COC(=O)CCc2cc(C(C)(C)C)c(O)c(C(C)(C)C)c2)cc(C(C)(C)C)c1O | -1.26% [at 32.5 µM] (inactive) | – |
| CCN(CC)CCOC(=O)C1(c2ccccc2)CCCC1 | 1.8% (inactive) | – |
| Cc1ncsc1CCO | -3.57% (inactive) | – |
| CC1=CCC(C(C)C)C=C1 (stereo not given) | -16.8% (inactive) | – |
| Cc1ccc(C(N)=O)cc1N | -0.958% (inactive) | – |
| COc1ccccc1OC(=O)Oc1ccccc1OC | -3.97% (inactive) | – |
| CN1CCN(C2=Nc3cc(Cl)ccc3Nc3ccccc32)CC1 | 4.05% (inactive) | – |
| C1=Cc2ccccc2C1 | -0.0245% (inactive) | – |
| C=Cc1c(C)c2cc3[nH]c(cc4nc(cc5nc(cc1[nH]2)C(C)=C5CCC(=O)O)C(CCC(=O)O)=C4C)c(C)c3C=C | -24.4% (inactive) | – |
| CCCCCOC(=O)c1ccc(O)cc1 | -11.3% [at 95 µM] (inactive) | – |
| CNCC[C@@H](Oc1ccccc1C)c1ccccc1 | 1.4% (inactive) | – |
| NC(N)=NN=C(/C=C/c1ccc([N+](=O)[O-])o1)/C=C/c1ccc([N+](=O)[O-])o1 | – | 23.7 µM (active) |
| O=C1c2cccc(O)c2C(=O)c2c(O)cc(CO)cc21 | -2.63% (inactive) | – |
| CCN(CC)CCOc1ccc2c(c1)C(=O)c1cc(OCCN(CC)CC)ccc1-2 | 0.909% (inactive) | – |
| CCCCCCCCC(CO)CCCCCC (stereo not given) | 1.51% (inactive) | – |
| O=C(O)COC(=O)Cc1ccccc1Nc1c(Cl)cccc1Cl | 9.34% [at 32.5 µM] (inactive) | – |
| CC[C@H](C)[C@@H](C(=O)O)n1sc2ccccc2c1=O | -1.3% (inactive) | – |
| CCCc1ccccc1 | 2.99% (inactive) | – |
| Oc1ccc(Cc2ccccc2)cc1 | 0.914% (inactive) | – |
| CCCCCCCCCC=O | 3.71% (inactive) | – |

— PubChem BioAssay (Tox21)
